Reference: PubChem BioAssay (NCATS)
A number with no mark means an inactive call. Records with an inconclusive call do not appear. A call without a number means that no potency is given here. Activity calls are given as the source filed them. The call rests on the fitted dose curve; in most records, active means well fitted curve in the direction sought with a large enough effect; inconclusive means small, poorly fitted or top-dose-only effect, or another doubt; inactive means no such curve, though single readings can be large; an effect the other way counts as inactive or inconclusive.

How the values were obtained:
[1] = molecular target: Rap guanine nucleotide exchange factor 3 (Homo sapiens) (UniProt O95398); assay: Confirmatory qHTS for antagonist of cAMP-regulated guanine nucleotide exchange factor 3 (EPAC1) (AID 1645880); further: nearly all actives have a fitted effect of over 55% in size
Rap guanine nucleotide exchange factor 3 (Homo sapiens), sequence (O95398 whole entry, looked up): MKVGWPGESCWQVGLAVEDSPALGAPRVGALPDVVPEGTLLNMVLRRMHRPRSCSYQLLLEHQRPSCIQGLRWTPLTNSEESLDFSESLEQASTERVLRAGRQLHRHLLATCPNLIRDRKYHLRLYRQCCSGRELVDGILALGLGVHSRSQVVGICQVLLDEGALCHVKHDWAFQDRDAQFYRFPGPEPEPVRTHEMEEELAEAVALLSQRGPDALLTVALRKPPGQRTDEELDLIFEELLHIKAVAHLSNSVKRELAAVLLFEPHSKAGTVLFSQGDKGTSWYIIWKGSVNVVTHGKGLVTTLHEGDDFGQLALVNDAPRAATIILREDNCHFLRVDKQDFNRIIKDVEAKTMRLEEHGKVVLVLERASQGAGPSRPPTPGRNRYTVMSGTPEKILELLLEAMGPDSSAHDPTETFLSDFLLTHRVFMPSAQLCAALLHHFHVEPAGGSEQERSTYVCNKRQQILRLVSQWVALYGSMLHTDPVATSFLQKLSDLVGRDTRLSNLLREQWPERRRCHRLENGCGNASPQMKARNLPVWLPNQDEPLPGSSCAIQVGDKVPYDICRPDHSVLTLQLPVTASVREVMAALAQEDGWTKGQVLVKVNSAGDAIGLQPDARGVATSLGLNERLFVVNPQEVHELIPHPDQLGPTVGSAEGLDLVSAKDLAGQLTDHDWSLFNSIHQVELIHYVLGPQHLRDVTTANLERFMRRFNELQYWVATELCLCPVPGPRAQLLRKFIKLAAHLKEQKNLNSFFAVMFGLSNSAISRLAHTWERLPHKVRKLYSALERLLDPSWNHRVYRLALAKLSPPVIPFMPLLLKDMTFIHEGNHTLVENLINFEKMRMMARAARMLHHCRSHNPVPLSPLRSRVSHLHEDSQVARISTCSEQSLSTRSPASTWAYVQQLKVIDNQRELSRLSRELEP
How it was run: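 Released BODIPY-GDP fluoresces less than Rap1-bound BODIPY-GDP; the signal is followed at 480/540 nm at 5-min intervals over 30 min, after 5 min at room temperature. Reactions contain 100 nM EPAC1, 250 nM RAP1B-BODIPY-GDP and 50 uM GDP; results are normalized to ATA and DMSO.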

[2] = molecular target: Rap guanine nucleotide exchange factor 3 (Homo sapiens) (UniProt O95398); assay: Confirmatory qHTS for agonist of cAMP-regulated guanine nucleotide exchange factor 3 (EPAC1) (AID 1645881);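 further: EPAC1 catalysed release of BODIPY-GDP from Rap1B seen as fluorescence loss; nearly all actives have a fitted effect of over 75% in size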
[3] = molecular target: Rap guanine nucleotide exchange factor 4 (Homo sapiens) (UniProt Q8WZA2); assay: Confirmatory qHTS for agonist of cAMP-regulated guanine nucleotide exchange factor 4 (EPAC2) (AID 1645884);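 further: nucleotide exchange releases bodipy-GDP from Rap1 and this lowers its fluorescence; nearly all actives have a fitted effect of over 65% in size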
Rap guanine nucleotide exchange factor 4 (Homo sapiens), sequence (Q8WZA2 whole entry, looked up): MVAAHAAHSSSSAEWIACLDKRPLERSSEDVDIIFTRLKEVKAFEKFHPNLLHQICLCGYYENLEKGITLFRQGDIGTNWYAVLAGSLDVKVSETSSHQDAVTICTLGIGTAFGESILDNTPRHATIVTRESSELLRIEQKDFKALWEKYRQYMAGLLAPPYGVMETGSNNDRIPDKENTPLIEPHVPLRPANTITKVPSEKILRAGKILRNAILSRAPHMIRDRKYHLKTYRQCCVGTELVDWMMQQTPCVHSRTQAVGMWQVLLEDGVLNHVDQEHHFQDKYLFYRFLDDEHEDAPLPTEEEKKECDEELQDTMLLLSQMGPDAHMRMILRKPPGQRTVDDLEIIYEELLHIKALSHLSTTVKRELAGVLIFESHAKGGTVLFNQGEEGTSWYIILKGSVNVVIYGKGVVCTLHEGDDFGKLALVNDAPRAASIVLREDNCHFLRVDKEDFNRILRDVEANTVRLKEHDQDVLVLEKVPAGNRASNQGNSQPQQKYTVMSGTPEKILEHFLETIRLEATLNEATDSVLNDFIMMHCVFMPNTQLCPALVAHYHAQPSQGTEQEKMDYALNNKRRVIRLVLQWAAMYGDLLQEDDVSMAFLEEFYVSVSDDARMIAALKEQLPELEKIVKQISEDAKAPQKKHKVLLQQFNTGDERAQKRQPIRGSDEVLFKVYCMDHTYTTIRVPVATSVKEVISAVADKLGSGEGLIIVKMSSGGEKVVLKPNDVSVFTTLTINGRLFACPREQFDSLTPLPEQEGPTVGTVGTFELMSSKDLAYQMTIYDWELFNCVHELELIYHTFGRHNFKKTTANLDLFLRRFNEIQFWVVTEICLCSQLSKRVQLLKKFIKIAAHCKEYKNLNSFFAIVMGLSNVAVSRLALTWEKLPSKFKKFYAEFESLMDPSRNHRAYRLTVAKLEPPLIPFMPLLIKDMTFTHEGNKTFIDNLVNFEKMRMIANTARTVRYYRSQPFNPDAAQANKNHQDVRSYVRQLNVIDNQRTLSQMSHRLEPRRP

[4] = molecular target: Rap guanine nucleotide exchange factor 3 (Homo sapiens) (UniProt O95398); assay: Counterscreen qHTS for antagonist of cAMP-regulated guanine nucleotide exchange factor 3 (EPAC1) (AID 1645888)
How it was run: (§1)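 Rap1B-BODIPY-GDP 250 nM + GDP 50 uM; cpds 7-pt, final 9.74 nM–152 uM (activator mode) or from 7.32 nM upwards (inhibitor mode); RT; FI 480/540 nm at 5 and 30 min, then ± cAMP, reread.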

[5] = molecular target: Rap guanine nucleotide exchange factor 3 (Homo sapiens) (UniProt O95398); assay: Counterscreen qHTS for agonist of cAMP-regulated guanine nucleotide exchange factor 3 (EPAC1) (AID 1645889); further: nearly all actives have a fitted effect of over 40% in size; further: potency means the concentration at half of the fitted maximal effect
How it was run: as §1

[6] = molecular target: Cytochrome P450 3A4 (Homo sapiens) (UniProt P08684); assay: qHTS Assay for Inhibitors and Substrates of Cytochrome P450 3A4 (AID 884); further: potency means the concentration at half of the fitted maximal effect; nearly all actives have a fitted effect of over 50% in size
Cytochrome P450 3A4 (Homo sapiens), sequence (P08684 whole entry, looked up): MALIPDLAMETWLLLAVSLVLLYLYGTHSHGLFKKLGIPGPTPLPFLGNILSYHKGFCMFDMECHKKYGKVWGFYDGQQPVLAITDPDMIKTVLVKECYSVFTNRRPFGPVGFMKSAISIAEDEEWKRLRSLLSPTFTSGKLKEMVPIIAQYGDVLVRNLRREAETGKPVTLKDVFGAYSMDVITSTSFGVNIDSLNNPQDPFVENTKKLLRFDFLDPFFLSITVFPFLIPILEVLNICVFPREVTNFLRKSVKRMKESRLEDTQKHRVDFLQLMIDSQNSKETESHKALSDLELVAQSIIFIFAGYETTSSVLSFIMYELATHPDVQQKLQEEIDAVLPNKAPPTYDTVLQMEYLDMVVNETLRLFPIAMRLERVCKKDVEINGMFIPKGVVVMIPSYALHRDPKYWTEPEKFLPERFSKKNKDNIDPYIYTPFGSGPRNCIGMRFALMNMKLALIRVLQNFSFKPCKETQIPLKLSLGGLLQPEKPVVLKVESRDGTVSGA
How it was run: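 Luminescent readout of luciferin produced by CYP3A4 (20 nM) dealkylation of Luciferin-PPXE, 25 uM (its KM). NADPH-driven reaction ran 60 min at RT after 10 min compound preincubation; data scaled to 57 uM ketoconazole as 100% inhibition.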

[7] = Confirmation and Secondary Assay for Modulators of Hemoglobin Beta Chain Splicing at IVS2 654 locus (AID 910);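 further: HeLa cells stably carrying EGFP split by mutant beta-globin IVS2-654 intron; per-well total GFP intensity by laser scanning cytometry after 2-day treatment; potency means the concentration at half of the fitted maximal effect; potency of activators that raise GFP signal by restoring correct splicing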
How it was run: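 Readout: per-well total peak green fluorescence (488 nm ex, 500–520 nm em) from objects 5–250 µm, reflecting correct splicing of an EGFP-654 reporter. Compounds were applied for 2 days at 37 °C to overnight-plated HeLa EGFP-654 cells; controls were DMSO and 500 nM IVS2-654 PNA.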

[8] = molecular target: Rap guanine nucleotide exchange factor 4 (Homo sapiens) (UniProt Q8WZA2); assay: Confirmatory qHTS for antagonist of cAMP-regulated guanine nucleotide exchange factor 4 (EPAC2) (AID 1645885); further: nearly all actives have a fitted effect of over 25% in size; further: potency means the concentration at half of the fitted maximal effect

SMILES: Cc1ccc(-n2c(O)c(/C=C/C=Nc3ccccc3)c(=O)[nH]c2=O)cc1
- Potency [1]: inactive
- Potency [2]: inactive
- Potency [3]: inactive
- outcome [4]: inactive
- Potency [5]: 44.7 µM (active)

SMILES: CC[C@@]1(O)CC(O)c2c(cc3c(c2O)C(=O)c2c(O)ccc(O)c2C3=O)C1C(=O)OC (stereo partly drawn)
- Potency [6]: 7.94 µM (active)
- Potency [7]: 12.6 µM (active)
- Potency [1]: inactive
- Potency [2]: inactive
- Potency [3]: inactive
- Potency [8]: inactive

SMILES: COC1C(C)OC(OC2CC(C)(O)Cc3cc4c(c(O)c32)C(=O)c2c(O)cc3c(c2C4=O)OC2OC3(C)C(O)C(N(C)C)C2O)C(OC)C1(C)OC (stereo not drawn)
- Potency [1]: inactive
- activation [3]: 18.7% [at 17.1 µM, percent relative to cAMP agonist control]
- activity change, negative = inhibition [8]: 15.2% [at 12.7 µM]
- activity change, negative = inhibition [4]: 87.2% [at 30.8 µM]

SMILES: O=c1[nH]c(=S)n(-c2ccccc2F)c(O)c1C=Nc1ccc(N2CCOCC2)cc1
- Potency [1]: inactive
- activation [3]: 4.59% [at 17.1 µM, percent relative to cAMP agonist control]
- activity change, negative = inhibition [8]: -15.3% [at 12.7 µM]
- activity change, negative = inhibition [4]: -4.47% [at 30.8 µM]
- activation [5]: 32% [at 30.8 µM]

SMILES: Cc1cc2ccccn2c1C(C[N+](=O)[O-])c1c(F)cccc1Cl (stereo not drawn)
- Potency [2]: inactive
- Potency [3]: inactive
- Potency [8]: 15.1 µM (active)
- outcome [4]: inactive

SMILES: Cc1cccc(-c2nc(CN3C(=O)CN=C(c4ccccc4)c4ccccc43)c(C)o2)c1
- Potency [2]: inactive
- Potency [3]: inactive
- activity change, negative = inhibition [8]: 48.3% [at 12.7 µM]

SMILES: COc1cc2c(cc1OC)-c1c(OC)c(OC)cc3c1[C@H](C2)N(C)CC3
- Potency [2]: inactive
- activation [3]: 9.51% [at 17.1 µM, percent relative to cAMP agonist control]
- activity change, negative = inhibition [8]: -6.31% [at 12.7 µM]
- activity change, negative = inhibition [4]: 10.1% [at 30.8 µM]

SMILES: CCOC(=O)[C@]12Cc3cc(Cl)ccc3[C@H]1N(Cc1ccccc1)C(=O)c1ccccc12
- Potency [2]: inactive
- Potency [3]: inactive
- Potency [8]: inactive
- outcome [4]: inactive

SMILES: CCOC(=O)c1[nH]c2ccc(OC)cc2c1C(SCC(=O)O)c1ccc(C(F)(F)F)cc1 (stereo not drawn)
- Potency [2]: inactive
- activation [3]: 2.9% [at 17.1 µM, percent relative to cAMP agonist control]
- activity change, negative = inhibition [8]: -9.73% [at 12.7 µM]
- activity change, negative = inhibition [4]: -0.779% [at 30.8 µM]

SMILES: COc1ccc(CN2C(=O)NC(=O)/C(=C\c3ccco3)C2=O)cc1
- Potency [2]: inactive
- Potency [3]: inactive
- Potency [8]: inactive
- outcome [4]: inactive

SMILES: Nc1c2c(nc3sc4c(c13)CCCC4)CCCC2
- Potency [2]: inactive
- activation [3]: 3.84% [at 17.1 µM, percent relative to cAMP agonist control]
- activity change, negative = inhibition [8]: -3.15% [at 12.7 µM]
- activity change, negative = inhibition [4]: 4.03% [at 30.8 µM]
- activation [5]: 3.23% [at 30.8 µM]

SMILES: CCCCN1C(=O)/C(=C/c2ccc(N(C)C)cc2)C(=O)N(Cc2ccco2)C1=O
- Potency [2]: inactive
- activation [3]: 15.2% [at 17.1 µM, percent relative to cAMP agonist control]
- activity change, negative = inhibition [8]: 35.5% [at 12.7 µM]

SMILES: COc1cc(-n2c(=S)[nH]c3ccc(C)cc3c2=O)c(Cl)cc1Cl
- Potency [2]: inactive
- activation [3]: 8.75% [at 17.1 µM, percent relative to cAMP agonist control]
- activity change, negative = inhibition [8]: -17.7% [at 12.7 µM]
- activity change, negative = inhibition [4]: -20.5% [at 30.8 µM]
- activation [5]: 24.2% [at 30.8 µM]

SMILES: Nc1cc(Cl)c2nonc2c1[N+](=O)[O-]
- Potency [2]: inactive
- activation [3]: 5.26% [at 17.1 µM, percent relative to cAMP agonist control]
- activity change, negative = inhibition [8]: 1.82% [at 12.7 µM]
- activity change, negative = inhibition [4]: -3.15% [at 30.8 µM]

SMILES: COCCNC(=O)Cn1cc(/C=C2\C(=O)NC(=O)N(c3ccccc3F)C2=O)c2ccccc21
- Potency [2]: inactive
- Potency [3]: inactive
- Potency [8]: inactive
- outcome [4]: inactive

SMILES: O=C1NC(=O)N(CCc2ccc(F)cc2)C(=O)/C1=C/c1ccco1
- Potency [2]: inactive
- activation [3]: 1.5% [at 17.1 µM, percent relative to cAMP agonist control]
- activity change, negative = inhibition [8]: -8.03% [at 12.7 µM]
- activity change, negative = inhibition [4]: -2.28% [at 30.8 µM]
- activation [5]: 10.6% [at 30.8 µM]

SMILES: CCCNC1=C(C)C(=O)C2=C(C1=O)C(COC(N)=O)[C@]1(OC)C3NC3CN21 (stereo partly drawn)
- Potency [2]: inactive
- Potency [3]: inactive
- Potency [8]: inactive

SMILES: Cc1ccc(OCCn2cccc2/C=C2/C(=O)NC(=O)N(Cc3ccco3)C2=O)cc1
- Potency [2]: inactive
- Potency [3]: inactive
- Potency [8]: inactive
- outcome [4]: inactive

SMILES: Cc1cccc(OCCn2cccc2/C=C2/C(=O)NC(=O)N(Cc3ccco3)C2=O)c1
- Potency [2]: inactive
- Potency [3]: inactive
- Potency [8]: inactive
- outcome [4]: inactive

SMILES: COc1cc(/C=C/c2nc3ccccc3c(=O)n2-c2cccc(O)c2)ccc1O
- Potency [2]: inactive
- Potency [3]: inactive
- Potency [8]: inactive

SMILES: O=C1NC(=O)N(Cc2ccco2)C(=O)/C1=C\c1cccn1CCOc1ccc(Cl)cc1
- Potency [2]: inactive
- activation [3]: 1.56% [at 17.1 µM, percent relative to cAMP agonist control]
- activity change, negative = inhibition [8]: -27.2% [at 12.7 µM]
- activity change, negative = inhibition [4]: -25.1% [at 30.8 µM]

SMILES: Cn1cccc1/C=C1\C(=O)NC(=O)N(Cc2ccccc2Cl)C1=O
- Potency [2]: inactive
- Potency [3]: inactive
- Potency [8]: inactive
- outcome [4]: inactive
- Potency [5]: inactive

SMILES: Cc1cc(/C=C2\C(=O)NC(=O)N(Cc3ccccc3Cl)C2=O)c(C)n1-c1ccc(C(=O)O)cc1
- Potency [2]: inactive
- activation [3]: -9.15% [at 17.1 µM, percent relative to cAMP agonist control]
- activity change, negative = inhibition [8]: -6.02% [at 12.7 µM]
- activity change, negative = inhibition [4]: 4.25% [at 30.8 µM]

SMILES: O=C1NC(=O)N(Cc2ccccc2)C(=O)/C1=C\C=C\c1ccco1
- Potency [2]: inactive
- activation [3]: 12.1% [at 17.1 µM, percent relative to cAMP agonist control]
- activity change, negative = inhibition [8]: 2.97% [at 12.7 µM]
- activity change, negative = inhibition [4]: -17.1% [at 30.8 µM]

SMILES: COc1ccc(-n2c(/C=C/c3ccc(O)c(O)c3)nc3ccccc3c2=O)cc1
- Potency [2]: inactive
- Potency [3]: inactive
- Potency [8]: inactive

SMILES: NS(=O)(=O)c1ccc(-c2ccc(C=C3C(=O)NC(=O)NC3=O)o2)cc1
- Potency [2]: inactive
- Potency [3]: inactive
- Potency [8]: inactive
- outcome [4]: inactive
- Potency [5]: inactive

SMILES: CCCCC/C(=N/O)c1c(C)[nH]c2ccccc12
- Potency [2]: inactive
- Potency [3]: inactive
- Potency [8]: inactive
- outcome [4]: inactive
- Potency [5]: inactive

SMILES: CCOC(=O)[C@]12Cc3ccccc3[C@H]1N(C(C)C)C(=O)c1cc(OC)ccc12
- Potency [2]: inactive
- activation [3]: 1.3% [at 17.1 µM, percent relative to cAMP agonist control]
- activity change, negative = inhibition [8]: -28.9% [at 12.7 µM]
- activity change, negative = inhibition [4]: -13.8% [at 30.8 µM]

SMILES: CCOC(=O)[C@]12Cc3cc(Cl)ccc3[C@H]1N(C(C)C)C(=O)c1ccccc12
- Potency [2]: inactive
- Potency [3]: inactive
- Potency [8]: 21.3 µM (active)
- outcome [4]: inactive

SMILES: CCOC(=O)[C@]12Cc3cc(OC)ccc3[C@H]1N(Cc1ccccc1)C(=O)c1ccccc12
- Potency [2]: inactive
- Potency [3]: inactive
- Potency [8]: 19 µM (active)
- outcome [4]: inactive

SMILES: O=C1NC(=O)N(Cc2ccccc2)C(=O)/C1=C\c1ccco1
- Potency [2]: inactive
- activation [3]: 4.68% [at 17.1 µM, percent relative to cAMP agonist control]
- activity change, negative = inhibition [8]: 4.49% [at 12.7 µM]
- activity change, negative = inhibition [4]: 0.623% [at 30.8 µM]
- activation [5]: 12.3% [at 30.8 µM]

SMILES: CCN(CC)c1ccc(N=Cc2c(O)n(CCc3ccc(OC)c(OC)c3)c(=O)[nH]c2=O)cc1
- Potency [1]: inactive
- activity change, negative = inhibition [8]: -5.1% [at 12.7 µM]
- activity change, negative = inhibition [4]: -17.1% [at 30.8 µM]
